# According to PubChem BioAssay (EPA / NIEHS):
# Values joined by “and” are separate entries in the source; they are usually repeats but may differ in a detail not shown here. Identical values can stand only once. Some compounds were tested as several samples or in several runs, with calls that do not always agree. Active and inactive are the calls of the source. The calls were made as follows: active = hit-call score of the fitted dose curve at least 0.9, where 1 is the maximum; inactive = score below 0.9.
# Experiments:
# [1] = ATG_GLI_CIS: Attagene CIS-FACTORIAL HepG2 Assay for human Zinc Finger Protein GLI1 (AID 2282945); settings: HepG2, Attagene cis-factorial reporter mRNA, GLI element; actives raise or lower the signal
# How it was run: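 Transiently transfected HepG2 cells report endogenous transcription factor activity via cis-element-driven reporter units. After 24 h compound exposure, reporter mRNA was measured by RT-PCR with capillary electrophoresis; bidirectional fitting against DMSO baseline.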
# [2] = molecular target: Bile acid receptor (Homo sapiens) (UniProt Q96RI1); assay: ATG_IR1_CIS: Attagene CIS-FACTORIAL HepG2 Assay for human Nuclear Receptor Subfamily 1 Group H Member 4 (NR1H4), IR1 submotif (AID 2282946); settings: IR1 reporter transcription, actives raise or lower the signal
# How it was run: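 HepG2 cells transiently transfected with multiple cis-promoter-driven reporter units to measure endogenous transcription factor activity; 24 h exposure. Reporter mRNA read by RT-PCR, FAM labelling, HpaI digestion and capillary electrophoresis. Bidirectional fit versus DMSO.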
# [3] = ATG_GRE_CIS: Attagene CIS-FACTORIAL HepG2 Assay for human Glucocorticoid Response Elements (GRE) (AID 2282947); settings: HepG2 GRE cis-reporter, Attagene multiplex mRNA; actives raise or lower the signal
# How it was run: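 Endogenous transcription factor activity is read through cis-element reporter constructs transiently transfected into HepG2 cells. After 24 h treatment, labelled RT-PCR products are resolved by capillary electrophoresis; DMSO sets baseline for bidirectional curve fitting.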
# [4] = ATG_ISRE_CIS: Attagene CIS-FACTORIAL HepG2 Assay for human Interferon Regulatory Factor 1 (IRF1) binding to an Interferon-Stimulated Response Element (ISRE) (AID 2282948); settings: HepG2 ISRE cis-reporter (Attagene), mRNA transcription readout; actives raise or lower the signal
# How it was run: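 Quantitation relies on labelled RT-PCR fragments separated by capillary electrophoresis. Human HepG2 cells bearing cis-promoter reporter constructs were treated 24 h; DMSO served as baseline for bidirectional fitting.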
# [5] = ATG_M_32_CIS: Attagene CIS-FACTORIAL HepG2 Assay for M32 Transcription Factor (Internal Marker) (AID 2282949); settings: HepG2 Attagene cis-factorial M32 reporter, mRNA; actives raise or lower the signal;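 also: background control marker of the multiplexed CIS panel rather than a real target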
# How it was run: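 Following 24 h chemical exposure of HepG2 cells transiently expressing cis-promoter reporter constructs, reporter transcript levels were determined by RT-PCR with fluorescent labelling and capillary electrophoresis, then fitted bidirectionally against DMSO.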
# [6] = ATG_M_06_CIS: Attagene CIS-FACTORIAL HepG2 Assay for M06 Transcription Factor (Internal Marker) (AID 2282950); settings: HepG2 Attagene CIS-FACTORIAL M06 internal marker reporter; actives raise or lower the signal
# How it was run: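 Terse: HepG2, transient MRTU transfection (FuGene 6), 24 h dosing; total RNA, oligo(dT) RT, PCR, FAM label, HpaI cut, capillary electrophoresis; bidirectional fit vs DMSO baseline; background-control endpoint.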
# [7] = molecular target: Hypoxia-inducible factor 1-alpha (Homo sapiens) (UniProt Q16665); assay: ATG_HIF1a_CIS: Attagene CIS-FACTORIAL HepG2 Assay for human Hypoxia Inducible Factor 1 (HIF1A) (AID 2282951); settings: HepG2 Attagene cis-factorial HIF1a reporter transcription; actives raise or lower the signal
# How it was run: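 HepG2 cells transiently transfected with multiplexed cis-promoter reporter units; reporter mRNA read 24 h after dosing by RT-PCR, 6-FAM primer-extension labelling, HpaI digestion and capillary electrophoresis. Bidirectional fit versus DMSO baseline.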
# [8] = molecular target: Hepatocyte nuclear factor 6 (Homo sapiens) (UniProt Q9UBC0); assay: ATG_HNF6_CIS: Attagene CIS-FACTORIAL HepG2 Assay for human Hepatocyte Nuclear Factor 6 (HNF6) (AID 2282952); settings: HepG2 Attagene cis-factorial HNF6 reporter transcription; actives raise or lower the signal
# How it was run: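 Multiplexed mRNA reporter assay in transfected HepG2; 24 h dosing; RT-PCR plus capillary electrophoresis fluorescence; DMSO-referenced bidirectional curve fitting.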
# [9] = molecular target: Heat shock factor protein 1 (Homo sapiens) (UniProt Q00613); assay: ATG_HSE_CIS: Attagene CIS-FACTORIAL HepG2 Assay for human Heat Shock Transcription Factor 1 (HSE) (AID 2282953); settings: HepG2 HSE cis-reporter, Attagene RNA transcription; actives raise or lower the signal
# How it was run: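 Read-out: fluorescence of reporter-specific RT-PCR fragments separated by capillary electrophoresis. HepG2 carrying transfected cis-element reporter units; 24 h dosing; activity fitted in both directions relative to DMSO baseline.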
# [10] = ATG_MRE_CIS: Attagene CIS-FACTORIAL HepG2 Assay for human Metal Responsive Element (MRE) (AID 2282954); settings: HepG2 MRE cis-reporter transcription, Attagene multiplex; actives raise or lower the signal
# How it was run: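 Fluorescent reporter fragments separated by capillary electrophoresis give mRNA induction for the MRE unit after 24 h treatment of transfected HepG2 cells. Endogenous transcription-factor activity is read; DMSO serves as negative control and baseline.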
# Chain of Hepatocyte nuclear factor 6 (Homo sapiens) (Q9UBC0 whole entry, looked up): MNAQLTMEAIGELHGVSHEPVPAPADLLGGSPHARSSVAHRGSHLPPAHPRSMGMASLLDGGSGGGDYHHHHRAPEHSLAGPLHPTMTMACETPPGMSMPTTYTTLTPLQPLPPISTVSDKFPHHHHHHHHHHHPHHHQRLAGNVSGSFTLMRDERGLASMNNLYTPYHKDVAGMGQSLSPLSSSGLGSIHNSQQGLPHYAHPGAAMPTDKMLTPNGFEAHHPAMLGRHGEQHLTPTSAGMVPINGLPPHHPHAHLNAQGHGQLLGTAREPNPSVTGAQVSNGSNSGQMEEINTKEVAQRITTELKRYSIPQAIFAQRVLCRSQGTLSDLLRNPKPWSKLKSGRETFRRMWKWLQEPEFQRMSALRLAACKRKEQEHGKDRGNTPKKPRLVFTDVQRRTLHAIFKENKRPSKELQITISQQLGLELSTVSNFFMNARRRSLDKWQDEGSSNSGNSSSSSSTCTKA
# Chain of Heat shock factor protein 1 (Homo sapiens) (Q00613 whole entry, looked up, the tested form may be a part): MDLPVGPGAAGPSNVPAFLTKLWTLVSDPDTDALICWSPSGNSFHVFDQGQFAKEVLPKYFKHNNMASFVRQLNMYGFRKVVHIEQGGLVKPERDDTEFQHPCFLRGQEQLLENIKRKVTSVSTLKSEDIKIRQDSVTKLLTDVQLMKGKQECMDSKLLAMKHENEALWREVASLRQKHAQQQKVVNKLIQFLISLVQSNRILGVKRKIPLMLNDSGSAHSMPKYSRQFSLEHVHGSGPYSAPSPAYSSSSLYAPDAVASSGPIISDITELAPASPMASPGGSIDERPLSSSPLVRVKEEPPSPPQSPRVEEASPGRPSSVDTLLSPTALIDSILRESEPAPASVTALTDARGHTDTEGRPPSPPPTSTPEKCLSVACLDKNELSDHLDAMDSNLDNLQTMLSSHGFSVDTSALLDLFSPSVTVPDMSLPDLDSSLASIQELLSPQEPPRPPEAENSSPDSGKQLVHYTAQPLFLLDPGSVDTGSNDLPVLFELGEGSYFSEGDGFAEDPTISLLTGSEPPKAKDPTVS
# Chain of Bile acid receptor (Homo sapiens) (Q96RI1 whole entry, looked up): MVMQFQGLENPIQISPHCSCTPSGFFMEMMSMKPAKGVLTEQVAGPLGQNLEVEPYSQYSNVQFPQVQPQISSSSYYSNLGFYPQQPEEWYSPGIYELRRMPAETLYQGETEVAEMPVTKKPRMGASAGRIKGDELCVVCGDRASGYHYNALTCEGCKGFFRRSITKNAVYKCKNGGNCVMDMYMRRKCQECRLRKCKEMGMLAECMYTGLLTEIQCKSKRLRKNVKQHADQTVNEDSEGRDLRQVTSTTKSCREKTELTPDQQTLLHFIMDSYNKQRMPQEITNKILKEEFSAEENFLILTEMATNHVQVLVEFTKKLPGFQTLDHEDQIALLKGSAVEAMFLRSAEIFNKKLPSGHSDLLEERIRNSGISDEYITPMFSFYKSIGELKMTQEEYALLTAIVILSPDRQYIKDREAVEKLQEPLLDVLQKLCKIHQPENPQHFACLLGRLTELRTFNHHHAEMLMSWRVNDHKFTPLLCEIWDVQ
# Chain of Hypoxia-inducible factor 1-alpha (Homo sapiens) (Q16665 whole entry, looked up): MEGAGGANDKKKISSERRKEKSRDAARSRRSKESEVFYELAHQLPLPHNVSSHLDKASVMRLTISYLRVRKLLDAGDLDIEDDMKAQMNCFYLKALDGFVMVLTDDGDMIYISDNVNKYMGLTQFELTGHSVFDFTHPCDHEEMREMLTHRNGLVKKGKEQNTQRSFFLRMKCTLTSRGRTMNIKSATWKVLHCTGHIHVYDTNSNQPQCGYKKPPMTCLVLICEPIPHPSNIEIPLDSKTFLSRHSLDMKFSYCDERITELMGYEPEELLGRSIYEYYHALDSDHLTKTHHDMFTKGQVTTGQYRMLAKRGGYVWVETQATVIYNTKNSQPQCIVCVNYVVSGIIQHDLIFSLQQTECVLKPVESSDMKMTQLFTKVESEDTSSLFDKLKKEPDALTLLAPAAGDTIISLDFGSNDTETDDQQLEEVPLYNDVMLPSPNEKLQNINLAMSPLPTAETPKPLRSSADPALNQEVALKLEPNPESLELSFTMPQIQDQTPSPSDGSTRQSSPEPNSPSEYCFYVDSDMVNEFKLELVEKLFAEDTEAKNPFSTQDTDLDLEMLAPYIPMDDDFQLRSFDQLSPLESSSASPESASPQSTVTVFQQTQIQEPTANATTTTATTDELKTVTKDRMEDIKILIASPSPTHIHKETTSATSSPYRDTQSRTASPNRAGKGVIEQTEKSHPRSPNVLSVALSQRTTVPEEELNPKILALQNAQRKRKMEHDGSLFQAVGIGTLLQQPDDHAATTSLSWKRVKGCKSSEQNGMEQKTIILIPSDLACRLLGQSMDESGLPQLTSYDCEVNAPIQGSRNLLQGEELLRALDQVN
Compound,outcome [1],AC50 [2],outcome [2],outcome [3],outcome [4],outcome [5],outcome [6],outcome [7],outcome [8],outcome [9],outcome [10],AC50 [1],AC50 [10],AC50 [4],AC50 [9],AC50 [7],AC50 [3]
COC(=O)C(C)Oc1ccc(Oc2ccc(Cl)cc2Cl)cc1 (centres undefined),inactive,76.5 µM (active),inactive,inactive,inactive,inactive,inactive,inactive,inactive,inactive,inactive,,,,,,
COP(=S)(OC)Oc1nc(Cl)c(Cl)cc1Cl,,,inactive,inactive,inactive,inactive,inactive,inactive,inactive,inactive,inactive,64.9 µM (active),,,,,
CC1COC(Cn2cncn2)(c2ccc(Oc3ccc(Cl)cc3)cc2Cl)O1 (centres undefined),inactive,,inactive,inactive,inactive,inactive,inactive,inactive,inactive,inactive,,,3.17 µM (active),,,,
Cc1cc(Cl)ccc1OCC(=O)O,inactive,,,inactive,inactive,inactive,inactive,inactive,inactive,inactive,inactive,,,,,,
COC(=O)C=C(C)OP(=O)(OC)OC,inactive,,inactive,inactive,inactive,inactive,inactive,inactive,inactive,inactive,inactive,,,,,,
COC(=O)c1ccccc1C(=O)OC,inactive,,inactive,inactive,inactive,inactive,inactive,inactive,inactive,inactive,inactive,,,,,,
CNC(=S)S,inactive,,,inactive,inactive,inactive,inactive,inactive,inactive,inactive,inactive,,70.4 µM (active),73.5 µM (active),83 µM (active),,
CO/C=C(/C(=O)OC)c1ccccc1Oc1cc(Oc2ccccc2C#N)ncn1,inactive,,,inactive,inactive,inactive,inactive,inactive,inactive,inactive,,,50 µM (active) [middle of 6 runs],,168 µM (active) and 155 µM (active) and 170 µM (active),,
CCNc1nc(Cl)nc(NC(C)C)n1,inactive,,,inactive,inactive,inactive,inactive,inactive,inactive,inactive,inactive,,,,,,
CC(C)(C)c1ccc(CSc2cnn(C(C)(C)C)c(=O)c2Cl)cc1,inactive,,inactive,inactive,,inactive,inactive,,inactive,,,,7.83 µM (active),9.92 µM (active),21.8 µM (active),0.407 µM (active),
COP(N)(=O)SC (centres undefined),inactive,,inactive,inactive,inactive,inactive,inactive,inactive,inactive,inactive,inactive,,,,,,
COc1cnc(OC)n2nc(NS(=O)(=O)c3c(OCC(F)F)cccc3C(F)(F)F)nc12,inactive,,,inactive,inactive,inactive,inactive,inactive,inactive,inactive,inactive,,,,,,
CN(C)C(=S)SSC(=S)N(C)C,inactive,,inactive,inactive,inactive,inactive,inactive,inactive,inactive,inactive,inactive,,,,,,
O=C(O)COc1nc(Cl)c(Cl)cc1Cl,inactive,,inactive,inactive,inactive,inactive,inactive,inactive,inactive,inactive,inactive,,,,,,
C=CCC1=C(C)[C@@H](OC(=O)[C@@H]2[C@@H](C=C(C)C)C2(C)C)CC1=O,inactive,,inactive,inactive,inactive,inactive,inactive,inactive,inactive,inactive,,,5.26 µM (active),,,,
CCCCC(CC)COC(=O)c1ccccc1C(=O)OCC(CC)CCCC (centres undefined),inactive,,inactive,inactive,inactive,inactive,inactive,inactive,inactive,,inactive,,,,,,
CCCN(CCC)c1c([N+](=O)[O-])cc(S(N)(=O)=O)cc1[N+](=O)[O-],inactive,,inactive,inactive,inactive,inactive,inactive,inactive,inactive,inactive,inactive,,,,,,
OC(c1ccc(Cl)cc1)(c1cncnc1)c1ccccc1Cl (centres undefined),inactive,,,inactive,inactive,inactive,inactive,inactive,inactive,inactive,inactive,,70.8 µM (active),,69 µM (active),,0.622 µM (active)
CCOC(=O)CC(SP(=S)(OC)OC)C(=O)OCC (centres undefined),inactive,,,inactive,inactive,inactive,inactive,inactive,inactive,inactive,,,100 µM (active) and 13.2 µM (active),,,24.4 µM (active),
O=C(O)c1nc(Cl)ccc1Cl,inactive,,,inactive,inactive,inactive,inactive,inactive,inactive,inactive,inactive,,,,,,
COc1nc(C)nc(NC(=O)NS(=O)(=O)c2ccccc2Cl)n1,inactive,,,inactive,inactive,inactive,inactive,inactive,inactive,inactive,inactive,,,,,,
CON(C)C(=O)Nc1ccc(Cl)c(Cl)c1,inactive,,,inactive,inactive,inactive,inactive,inactive,inactive,inactive,inactive,,,,,,
CCc1nn(C)c(C(=O)NCc2ccc(C(C)(C)C)cc2)c1Cl,inactive,,inactive,inactive,inactive,inactive,inactive,inactive,inactive,inactive,,,2.3 µM (active),,,,
CC1=C(C(=O)Nc2ccccc2)SCCO1,inactive,,inactive,inactive,inactive,inactive,inactive,inactive,inactive,inactive,inactive,,,,,,
CCON=C(CC)C1=C(O)CC(c2c(C)cc(C)cc2C)CC1=O (centres undefined),inactive,,inactive,inactive,inactive,inactive,inactive,inactive,inactive,inactive,inactive,,,,,,
CCCCOC(=O)c1ccccc1C(=O)OCCCC,inactive,,,inactive,inactive,inactive,inactive,inactive,inactive,inactive,inactive,,41.4 µM (active),,,59.5 µM (active),
CS/C(C)=N/OC(=O)N(C)SN(C)C(=O)O/N=C(\C)SC,inactive,,inactive,inactive,inactive,inactive,inactive,inactive,inactive,inactive,inactive,,,,,,
COc1nc(NC(C)C)nc(NC(C)C)n1,inactive,,inactive,inactive,inactive,inactive,inactive,inactive,inactive,inactive,inactive,,,,,,
